Measurements reported in ChEMBL document CHEMBL1961873, “Compounds: GSK PKIS; Assays: Nanosyn kinase panel” (2012).

Experiments:
[1] = biological target: Protein kinase C gamma type (Homo sapiens) (UniProt P05129); details: at 1 µM;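 note: each value is an averaged percent inhibition of the enzyme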
[2] = biological target: T1, Protein kinase C iota type (Homo sapiens) (UniProt P41743); details: at 0.1 µM
T1 sequence (whole entry): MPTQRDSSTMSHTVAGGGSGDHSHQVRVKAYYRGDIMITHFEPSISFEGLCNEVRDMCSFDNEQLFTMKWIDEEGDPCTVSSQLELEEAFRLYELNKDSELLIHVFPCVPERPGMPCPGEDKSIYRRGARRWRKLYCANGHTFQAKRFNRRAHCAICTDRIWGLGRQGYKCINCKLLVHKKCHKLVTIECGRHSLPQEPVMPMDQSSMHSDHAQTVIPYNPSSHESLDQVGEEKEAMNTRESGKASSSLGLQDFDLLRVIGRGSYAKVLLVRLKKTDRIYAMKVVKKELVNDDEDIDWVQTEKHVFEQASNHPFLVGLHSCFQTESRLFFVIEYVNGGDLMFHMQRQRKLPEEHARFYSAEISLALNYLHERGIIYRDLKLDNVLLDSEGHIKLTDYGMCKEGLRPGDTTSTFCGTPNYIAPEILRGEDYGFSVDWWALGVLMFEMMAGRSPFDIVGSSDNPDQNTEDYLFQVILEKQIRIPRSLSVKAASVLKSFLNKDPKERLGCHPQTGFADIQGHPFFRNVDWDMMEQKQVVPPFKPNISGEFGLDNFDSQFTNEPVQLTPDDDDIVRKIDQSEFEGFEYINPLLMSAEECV

[3] = biological target: T1, Protein kinase C iota type (Homo sapiens); details: at 1 µM
[4] = biological target: Protein kinase C theta type (Homo sapiens) (UniProt Q04759); details: at 0.1 µM
Sequence of Protein kinase C theta type (Homo sapiens) (Q04759 whole entry, looked up): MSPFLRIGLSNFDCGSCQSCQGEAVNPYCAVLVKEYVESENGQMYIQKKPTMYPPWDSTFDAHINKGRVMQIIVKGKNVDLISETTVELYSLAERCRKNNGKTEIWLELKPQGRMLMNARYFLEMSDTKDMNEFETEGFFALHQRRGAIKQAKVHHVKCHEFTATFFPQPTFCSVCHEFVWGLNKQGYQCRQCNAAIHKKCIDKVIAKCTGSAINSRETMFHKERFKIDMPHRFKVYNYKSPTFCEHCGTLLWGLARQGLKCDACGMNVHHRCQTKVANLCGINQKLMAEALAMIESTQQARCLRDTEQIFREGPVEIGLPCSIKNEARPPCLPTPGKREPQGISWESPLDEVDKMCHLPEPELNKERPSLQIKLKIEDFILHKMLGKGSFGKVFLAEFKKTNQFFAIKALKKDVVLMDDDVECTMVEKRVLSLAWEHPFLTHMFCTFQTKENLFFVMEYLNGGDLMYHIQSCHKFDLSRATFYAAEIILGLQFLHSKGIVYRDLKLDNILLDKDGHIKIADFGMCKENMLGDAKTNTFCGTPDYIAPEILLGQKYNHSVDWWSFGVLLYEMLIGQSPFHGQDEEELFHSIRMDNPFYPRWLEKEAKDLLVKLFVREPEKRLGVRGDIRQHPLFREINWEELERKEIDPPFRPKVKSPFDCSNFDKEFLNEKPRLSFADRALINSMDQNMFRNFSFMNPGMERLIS

[5] = biological target: Protein kinase C theta type (Homo sapiens) (UniProt Q04759); details: at 1 µM
[6] = biological target: Protein kinase C beta type (Homo sapiens) (UniProt P05771); details: at 0.1 µM
Sequence of Protein kinase C beta type (Homo sapiens) (P05771 2-671 limits assumed): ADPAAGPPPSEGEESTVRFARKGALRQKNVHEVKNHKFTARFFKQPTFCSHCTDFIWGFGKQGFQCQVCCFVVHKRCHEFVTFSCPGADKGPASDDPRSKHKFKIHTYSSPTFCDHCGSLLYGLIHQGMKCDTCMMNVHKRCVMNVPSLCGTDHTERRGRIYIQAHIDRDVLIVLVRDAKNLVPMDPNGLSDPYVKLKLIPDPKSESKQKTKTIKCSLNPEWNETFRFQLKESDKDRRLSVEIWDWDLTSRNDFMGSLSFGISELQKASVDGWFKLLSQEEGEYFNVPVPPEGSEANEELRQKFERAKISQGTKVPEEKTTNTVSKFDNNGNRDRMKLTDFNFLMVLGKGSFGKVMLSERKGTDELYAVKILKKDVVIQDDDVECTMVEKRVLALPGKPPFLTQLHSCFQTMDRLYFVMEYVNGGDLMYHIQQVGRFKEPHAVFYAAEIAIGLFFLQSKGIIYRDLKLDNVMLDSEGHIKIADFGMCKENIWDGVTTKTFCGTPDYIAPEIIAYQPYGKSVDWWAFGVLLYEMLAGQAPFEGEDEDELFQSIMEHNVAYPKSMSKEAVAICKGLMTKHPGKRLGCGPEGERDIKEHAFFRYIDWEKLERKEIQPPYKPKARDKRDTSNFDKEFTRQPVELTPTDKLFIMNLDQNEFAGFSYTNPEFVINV

[7] = biological target: Protein kinase C beta type (Homo sapiens) (UniProt P05771); details: at 1 µM
[8] = biological target: T2, Serine/threonine-protein kinase D1 (Homo sapiens) (UniProt Q15139); details: at 0.1 µM
T2 sequence (whole entry): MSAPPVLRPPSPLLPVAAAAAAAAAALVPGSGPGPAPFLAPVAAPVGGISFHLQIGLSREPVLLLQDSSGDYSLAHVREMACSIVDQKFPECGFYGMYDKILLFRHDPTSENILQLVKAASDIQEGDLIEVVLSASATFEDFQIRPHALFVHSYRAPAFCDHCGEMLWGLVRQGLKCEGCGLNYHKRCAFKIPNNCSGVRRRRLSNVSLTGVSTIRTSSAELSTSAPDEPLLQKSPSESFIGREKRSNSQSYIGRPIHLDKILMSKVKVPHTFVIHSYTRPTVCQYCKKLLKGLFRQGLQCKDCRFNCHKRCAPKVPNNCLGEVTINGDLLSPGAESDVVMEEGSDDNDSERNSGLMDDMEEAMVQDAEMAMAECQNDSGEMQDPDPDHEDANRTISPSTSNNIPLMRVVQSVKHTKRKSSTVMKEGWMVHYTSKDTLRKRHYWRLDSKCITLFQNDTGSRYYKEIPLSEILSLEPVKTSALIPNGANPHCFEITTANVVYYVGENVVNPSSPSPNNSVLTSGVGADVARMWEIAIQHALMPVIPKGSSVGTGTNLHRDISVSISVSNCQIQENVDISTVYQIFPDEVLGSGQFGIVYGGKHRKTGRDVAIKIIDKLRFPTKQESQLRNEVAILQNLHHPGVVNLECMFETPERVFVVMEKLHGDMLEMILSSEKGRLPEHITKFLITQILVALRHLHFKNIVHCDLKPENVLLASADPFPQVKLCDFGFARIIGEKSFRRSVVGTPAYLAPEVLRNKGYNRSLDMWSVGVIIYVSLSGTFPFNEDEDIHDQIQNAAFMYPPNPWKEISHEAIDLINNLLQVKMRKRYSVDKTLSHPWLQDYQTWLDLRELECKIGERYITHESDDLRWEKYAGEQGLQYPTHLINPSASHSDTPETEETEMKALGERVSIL

[9] = biological target: T2, Serine/threonine-protein kinase D1 (Homo sapiens); details: at 1 µM
[10] = biological target: T3, Serine/threonine-protein kinase D2 (Homo sapiens) (UniProt Q9BZL6); details: at 0.1 µM;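 note: reported percent inhibition values are means, part of the GSK PKIS kinase panel screen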
T3 sequence (whole entry): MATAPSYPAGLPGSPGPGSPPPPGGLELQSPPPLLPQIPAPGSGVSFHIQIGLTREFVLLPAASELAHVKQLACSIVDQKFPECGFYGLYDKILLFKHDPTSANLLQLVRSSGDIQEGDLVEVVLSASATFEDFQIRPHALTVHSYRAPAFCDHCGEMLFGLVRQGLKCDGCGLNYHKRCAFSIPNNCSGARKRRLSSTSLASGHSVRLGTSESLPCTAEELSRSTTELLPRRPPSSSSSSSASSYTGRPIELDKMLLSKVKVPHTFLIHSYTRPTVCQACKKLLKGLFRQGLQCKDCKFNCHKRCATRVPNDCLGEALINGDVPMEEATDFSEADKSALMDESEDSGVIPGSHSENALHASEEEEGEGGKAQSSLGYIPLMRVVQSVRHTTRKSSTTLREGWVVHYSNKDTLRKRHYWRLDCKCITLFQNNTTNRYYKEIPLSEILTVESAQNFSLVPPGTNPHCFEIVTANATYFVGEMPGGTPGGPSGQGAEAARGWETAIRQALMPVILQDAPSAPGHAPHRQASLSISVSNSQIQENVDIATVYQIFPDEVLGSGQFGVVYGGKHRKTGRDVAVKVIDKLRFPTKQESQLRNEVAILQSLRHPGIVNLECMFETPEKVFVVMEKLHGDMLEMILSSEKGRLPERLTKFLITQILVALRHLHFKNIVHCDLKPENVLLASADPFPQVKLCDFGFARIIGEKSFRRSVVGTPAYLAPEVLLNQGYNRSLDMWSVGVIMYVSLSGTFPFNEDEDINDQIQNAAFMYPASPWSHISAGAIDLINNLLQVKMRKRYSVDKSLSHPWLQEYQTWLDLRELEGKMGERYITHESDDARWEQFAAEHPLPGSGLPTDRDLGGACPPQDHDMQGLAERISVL

Structure (SMILES)	inhibition [1] [%]	inhibition [2] [%]	inhibition [3] [%]	inhibition [4] [%]	inhibition [5] [%]	inhibition [6] [%]	inhibition [7] [%]	inhibition [8] [%]	inhibition [9] [%]	inhibition [10] [%]
COc1ccc(-c2nn3ncccc3c2-c2ccnc(Nc3ccc(Cl)c(C(F)(F)F)c3)n2)cc1	-0.57	0.28	-1.6	1.56	2.55	0.91	0.81	2.22	3.95	2.47
CCn1c(-c2nonc2N)nc2c(C#CC(C)(C)O)nc(CN3CCCC3)cc21	8.24	0.19	1.41	2.28	7.85	3.25	6.65	1.55	5.93	1.71
CCn1c(-c2nonc2N)nc2c(C#CC(C)(C)O)nc(OC[C@@H](N)c3ccccc3)cc21	45.3	1.26	0.8	11.9	52.5	3.74	23.1	-0.47	9.57	-0.26
CCc1cccc(NC(=O)Nc2ccc(Oc3ccc4nc(NC(=O)OC)[nH]c4c3)cc2)c1	2	0.46	-1.58	0.42	1.12	-0.27	-1.17	1.25	1.01	0.52
COc1ccc(-c2ccncc2)cc1C(N)=O	1.71	0.36	1.27	2.73	4.84	0.88	2.35	5.51	15.2	4.91
Nc1nc(-c2ccc3c(c2)C(=Cc2cc(Br)c(O)c(Br)c2)C(=O)N3)cs1	2.01	0.79	0.34	-1.06	0.33	-0.52	1.78	-1.69	-1.78	-2.06
c1cnn2ncc(-c3ccnc(Nc4ccc5c(c4)OCCO5)n3)c2c1	9.81	2.88	1.82	2.63	5.92	0.79	5.22	6.99	45.1	5.55
Nc1ncnc2occ(-c3ccc(NC(=O)Nc4cccc(C(F)(F)F)c4)cc3)c12	2.18	3.47	3.34	2.55	2.66	1.71	2.2	5.29	7.85	5.02
CC1=C(C(=O)Nc2ccc3[nH]ncc3c2)C(c2ccc(F)cc2)NC(=O)N1 (stereo not given)	2.9	1.83	1.22	1.63	3.15	1.62	1.76	3.15	8.16	3.76
COc1ccccc1Nc1ncc(-c2ccccc2)o1	3.53	3.88	3.75	3.4	3.02	1.12	1.8	4.01	5.46	3.84
COc1ccc2cc(-c3c(-c4ccncc4)nc(-c4ccc([S+](C)[O-])cc4)n3C)ccc2c1 (stereo not given)	0.94	0.48	2.02	1.01	0.27	0.67	3.79	2.99	5.01	3.94
CCn1c(-c2nonc2N)nc2c(N3CCCC3)nccc21	2.66	0.51	-0.25	-0.32	0.44	-1.87	2.46	-0.28	-0.14	-1.19
COc1cc2ncn(-c3cc(O[C@H](C)c4ccccc4Cl)c(C(N)=O)s3)c2cc1OC	4.01	2.97	0.22	3.41	4.9	2.75	3.52	1.04	3.84	2.69
O=C1NC(=O)C(c2cccc(Cl)c2)=C1Nc1ccc(O)c(Cl)c1	0.01	-1.41	0.5	0	4.79	0.56	8.45	0.15	1.38	0.62
CCCN1CCC(Oc2cc(Nc3nc(Nc4cccc(F)c4C(N)=O)c4cc[nH]c4n3)c(OC)cc2Cl)CC1	14.8	1.04	1.06	1.35	7.05	1.2	4.52	0.11	7.94	-0.33
NS(=O)(=O)c1cccc(-c2ccc3c(NC(=O)C4CC4)n[nH]c3c2)c1	3.74	0.3	0.53	0.17	0.88	-0.62	2.57	-0.83	0.65	-0.79
CS(=O)(=O)CCNCc1ccc(-c2ccc3ncnc(Nc4ccc(OCc5ccccc5)c(Cl)c4)c3c2)o1	0.93	0.76	1.11	0.62	0.16	-0.28	0.08	-0.53	0.36	-0.95
